According to paper PMC5540273 (PLoS ONE, 2017):

Assays:
Settings in all cases: concentration: 1 μM,replicates: in singlicate; n = 1
CAMK1 = tested on: CAMK1
CAMK2A = tested on: CAMK2A
CAMK2B = tested on: CAMK2B
CAMK2D = tested on: CAMK2D
CAMK2G = tested on: CAMK2G
CAMK4 = tested on: CAMK4
CAMKK1 = tested on: CAMKK1
CAMKK2 = tested on: CAMKK2
CASK = tested on: CASK
CDC2L1 = tested on: T1, CDC2L1
T1 construct: gene CDK11B
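Further: KINOMEscan kinase panel screen.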

Row | SMILES | %Inh (CAMK1) [%] | %Inh (CAMK2A) [%] | %Inh (CAMK2B) [%] | %Inh (CAMK2D) [%] | %Inh (CAMK2G) [%] | %Inh (CAMK4) [%] | %Inh (CAMKK1) [%] | %Inh (CAMKK2) [%] | %Inh (CASK) [%] | %Inh (CDC2L1) [%]
1 | CC(C)Nc1cc(-c2ccc3c(N)n[nH]c3c2)nc(N)n1 [GSK2221681] | 24 | 0 | 0 | 0 | 27 | 0 | 0 | 5 | 13 | 0
2 | O=C(NCCCN1CCOC1=O)c1cnc(NCc2cc(Cl)ccc2Cl)nc1NC1CCCC1 | 33 | 0 | 2 | 4 | 6 | 10 | 4 | 6 |  | 1
3 | C[C@@H]1CCN(C(=O)CC#N)C[C@@H]1N(C)c1ncnc2[nH]ccc12 | 21 | 0 |  | 0 | 0 | 0 | 0 | 0 | 0 | 2
4 | O=C(NCCNc1ccnc(NCc2ccc(F)cc2)n1)c1cc2ccccc2s1 [GSK1379944] | 0 | 0 | 0 | 1 | 3 | 0 | 6 | 0 | 82 | 0
5 | CCN(CC)CCOc1ccc(Nc2ncc3cc(-c4c(Cl)cccc4Cl)c(=O)n(C)c3n2)cc1 [SB-601273] | 51 | 4 | 0 | 5 | 29 | 0 | 20 | 22 | 22 | 18
6 | CN(C)CC(O)COc1ccc(Nc2nccc(-c3cnn4nc(N5CCOCC5)ccc34)n2)cc1 (centres unmarked) [GW767488] | 31 | 25 | 25 | 32 | 46 | 0 | 62 | 51 | 19 | 20
7 | CNC(=O)c1ccccc1Sc1ccc2c(/C=C/c3ccccn3)n[nH]c2c1 | 9 | 26 | 24 | 3 | 12 | 0 | 16 |  | 36 | 0
8 | C[C@@H](Oc1cc(-c2cnn(C3CCNCC3)c2)cnc1N)c1c(Cl)ccc(F)c1Cl | 0 | 12 | 2 | 16 | 20 | 0 | 24 | 24 |  | 59
9 | CN(C)CCOc1ccc(-c2cc(-c3c[nH]nc3-c3ccccn3)ccn2)cc1 [GW835314] | 12 | 0 | 0 | 24 | 0 | 0 | 25 | 2 | 29 | 2
10 | Cc1cc2cn[nH]c2cc1-c1cccc2c(N)c(C(N)=O)nnc12 | 47 | 0 | 5 | 8 | 15 | 27 | 29 | 7 | 23 | 2
11 | C=CC(=O)Nc1cc2c(Nc3ccc(F)c(Cl)c3)ncnc2cc1OCCCN1CCOCC1 [GW781483] | 14 | 0 | 0 | 0 | 15 | 0 | 6 | 14 | 0 | 0
12 | Cl.Cl.NC[C@H](Cc1ccc(C(F)(F)F)cc1)NC(=O)c1cc(Br)c(-c2ccnc3[nH]ccc23)s1 [GSK1487252] | 22 | 0 | 0 | 7 | 17 | 0 | 21 | 37 | 30 | 0
13 | Cl.Oc1cc(-c2nc(-c3ccccc3)[nH]c2-c2ccncc2)ccc1Cl [SB-386023] | 0 | 0 | 0 | 0 | 0 | 0 | 0 | 4 | 10 | 0
14 | Cl.Cl.Nc1nc(-c2ccc3c(N)n[nH]c3c2)cc(N2CCCC(NC(=O)c3ccccc3)C2)n1 (centres unmarked) [GSK2286775] | 18 | 0 | 0 | 11 | 19 | 0 | 18 | 14 | 16 | 0
15 | CCn1c(-c2nonc2N)nc2c(C#CC(C)(C)O)nc(OCCN)cc21.Cl.Cl [GSK902056] | 0 | 0 | 0 | 0 | 10 | 0 | 11 | 0 | 31 | 0
16 | NC(=O)c1cc(-c2ccccc2)cc2c(C3CCNCC3)c[nH]c12 [GSK301362] | 30 | 0 | 0 | 23 | 19 | 0 | 0 | 4 | 18 | 0
17 | Cc1ccc2c(-c3ccncc3)c(-c3ccc(F)cc3)nn2c1.Cl [GW461484] | 0 | 0 | 0 | 0 | 16 | 0 | 8 | 11 | 1 | 0
18 | CCN(CC)CCCCNc1ncc2cc(-c3c(Cl)cccc3Cl)c(NC(=O)NC(C)(C)C)nc2n1 | 9 | 0 | 0 | 9 | 20 | 20 | 15 | 23 | 0 | 0
19 | Cc1n[nH]c2ccc(-c3cc(OC[C@@H](N)Cc4ccccc4)cnc3-c3ccoc3)cc12.O=C(O)C(F)(F)F.O=C(O)C(F)(F)F [GSK507358] | 15 | 0 | 0 | 28 | 31 | 0 | 21 | 32 | 3 | 0
20 | COc1ccc(C[C@@H](CN)NC(=O)c2cc(Br)c(-c3ccnc4[nH]ccc34)s2)cc1.Cl.Cl [GSK1389063] | 23 | 7 | 0 | 26 | 19 | 13 | 66 | 64 | 34 | 0
21 | Cc1cc(C(=O)Nc2ccc(Oc3ccc4nc(NC(=O)C5CC5)cn4n3)cc2)nn1-c1ccccc1 | 10 | 0 | 0 | 12 | 0 | 16 | 22 | 16 | 0 | 18
22 | C[C@H]1Oc2cc(cnc2N)-c2c(nn(C)c2C#N)CN(C)C(=O)c2ccc(F)cc21 | 29 | 5 | 2 | 0 | 3 | 67 | 49 | 61 | 5 | 0
23 | Cl.Cl.NC[C@H](CC1CCCCC1)NC(=O)c1cc(Br)c(-c2ccnc3[nH]ccc23)s1 [GSK1581427] | 13 | 0 | 0 | 4 | 34 | 0 | 0 | 20 | 53 | 0
24 | Cc1ccc(-n2nc(C(C)(C)C)cc2NC(=O)Nc2ccc(OCCN3CCOCC3)c3ccccc23)cc1 [GW839464] | 4 | 13 | 13 | 11 | 3 | 16 | 12 | 0 | 14 | 0
25 | CC(C)N1C(=O)Cc2cc(Nc3ncc(C(F)(F)F)c(NCc4cccc(S(C)(=O)=O)c4)n3)ccc21 | 0 | 22 | 14 | 5 | 0 | 0 | 2 | 23 | 0 | 0
26 | Nc1nc(Nc2ccccc2)cc(-c2ccc3c(N)n[nH]c3c2)n1 [GSK2225749] | 3 | 0 | 0 | 0 | 0 | 0 | 0 | 0 | 0 | 0
27 | Cc1occc1-c1nc(N)c(OC[C@@H](N)Cc2c[nH]c3ccccc23)cc1-c1cc2c(C)n[nH]c2cn1 [GSK1660450] | 23 | 46 | 47 | 44 | 48 | 0 | 60 | 77 | 15 | 0
